Assay results as given in the supplement of paper PMC11219838.

The molecules below were run on Caenorhabditis elegans L1 (N2) (assay: survival and reproduction score of C. elegans L1 (0: 0-10 living worms, 1: 11-20, 2: 21-50, 3: >50, 4: overgrown) (score 0-4); higher = more worms, less nematicidal, active = 1 or less; extreme values may be limits of the assay). Conditions: 60 µM; 6 days; temperature: 20 °C.
How it was run: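 After compound was pinned to 60 µM final (0.6% v/v DMSO) into wells with roughly 20 synchronized C. elegans N2 L1s and E. coli HB101 in liquid NGM, the sealed 96-well plates were shaken at 200 rpm for 6 days at 20 °C. Under a dissection microscope, survival and reproduction were graded ordinally by living worms per well. A grade of 0 stood for 0–10 worms and 4 for overgrown, starved wells; two biological replicates were averaged.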

Row | SMILES | survival and reproduction score
1 | Clc1ccc(-c2noc(-c3ccncc3)n2)cc1 | 3.5 (inactive)
2 | COc1ccc(-c2noc(-c3ccccc3Br)n2)cc1 | 4 (inactive)
3 | COc1ccc(-c2nnc(SCC(=O)Nc3ccc(C)cc3Br)o2)cc1 | 4 (inactive)
4 | Cc1ccc(-c2noc(COc3cc(C)cc(C)c3)n2)cc1 | 4 (inactive)
5 | CCOc1ccccc1NC(=O)CSc1nnc(-c2ccccc2)o1 | 4 (inactive)
6 | Brc1cccc(-c2nc(-c3ccncc3)no2)c1 | 1 (active)
7 | Cc1ccc(SC(C)c2nc(-c3cccnc3)no2)cc1 (stereo not drawn) | 4 (inactive)
8 | O=C(CSc1nnc(-c2cccc3ccccc23)o1)c1ccc(F)cc1 | 4 (inactive)
9 | Cc1ccc(-c2noc(-c3cccc(C)c3)n2)cc1 | 0 (active)
10 | O=C(CSc1nnc(-c2ccco2)o1)Nc1ccc(Br)cn1 | 4 (inactive)
11 | O=C(CSc1nnc(-c2ccc(Cl)cc2)o1)Nc1ccc(F)cc1 | 4 (inactive)
12 | Clc1ccc(OCc2nc(-c3ccncc3)no2)cc1 | 4 (inactive)
13 | COc1ccc(-c2noc(-c3ccc(C)c(C)c3)n2)cc1 | 2 (inactive)
14 | COc1ccc(C(=O)Nc2ccc(-c3nnc(SCc4ccccc4)o3)cc2)cc1 | 4 (inactive)
15 | Ic1ccccc1-c1nc(-c2cccnc2)no1 | 3.5 (inactive)
16 | CCOc1ccccc1-c1nc(-c2ccc(Cl)cc2)no1 | 4 (inactive)
17 | COc1ccc(-c2nc(-c3ccc(C(F)(F)F)cc3)no2)cc1 | 4 (inactive)
18 | CCCCCOC(=O)CSc1nnc(-c2ccc(Cl)cc2Cl)o1 | 4 (inactive)
19 | O=C(CSc1nnc(-c2ccc(Br)cc2)o1)Nc1ccc2ccccc2c1 | 4 (inactive)

Row | SMILES | survival and reproduction score
20 | Ic1ccc(CSc2nnc(-c3ccccc3)o2)cc1 | 4 (inactive)
21 | Fc1ccc(-c2noc(-c3ccc(Br)cc3)n2)cc1 | 0 (active)
22 | CCOc1ccccc1-c1nnc(SCC(=O)c2ccccc2)o1 | 4 (inactive)
23 | Cc1ccccc1-c1nc(-c2ccc(Cl)cc2)no1 | 0 (active)
24 | CCOc1cc(-c2nc(-c3ccc(C)nc3OCC)no2)cc(OCC)c1OCC | 4 (inactive)
25 | Cc1ccc(CSc2nnc(-c3ccco3)o2)c(C)c1 | 0 (active)
26 | O=C(CSc1nnc(-c2ccc(Cl)cc2)o1)Nc1ccccc1C(F)(F)F | 4 (inactive)
27 | O=C(CSc1nnc(-c2cccc(Cl)c2)o1)Nc1ccccc1 | 4 (inactive)
28 | CCn1cc(C(=O)CSc2nnc(-c3ccccc3)o2)c2ccccc21 | 4 (inactive)
29 | Cc1ccc(-c2nnc(SCc3c(C)cc(C)cc3C)o2)cc1 | 4 (inactive)
30 | C=CCOc1cccc(-c2nc(-c3cccnc3)no2)c1 | 0 (active)
31 | CC(C)Oc1ccc(-c2nc(-c3ccncc3)no2)cc1 | 0 (active)
32 | Ic1ccc(OCc2nc(-c3ccncc3)no2)cc1 | 4 (inactive)
33 | Cc1csc(NC(=O)CSc2nnc(-c3cccc(Cl)c3)o2)n1 | 4 (inactive)
34 | COc1ccc(-c2nnc(SCC(=O)Nc3ccccc3C(C)C)o2)cc1 | 4 (inactive)
35 | COc1cccc(-c2nc(-c3ccccc3)no2)c1 | 1.5 (inactive)
36 | COc1ccc(Cl)cc1NC(=O)CSc1nnc(-c2ccco2)o1 | 4 (inactive)
37 | CCCOc1ccc(-c2nc(-c3cccnc3)no2)cc1 | 0 (active)
38 | Clc1ccc(-c2nc(C3CCCCC3)no2)cc1 | 4 (inactive)
